Screening results deposited in PubChem BioAssay by National Center for Advancing Translational Sciences (NCATS).
An excerpt weighted towards active compounds, which were near 7.3% of everything screened.
ELG1 genotoxic: induces genotoxicity in HEK293T cells with luciferase-tagged ELG1. Potency, µM (top dose mostly 46 µM), hits mostly activators. HEK293T ELG1-luciferase reporter, luminescence, 16 h. actives 1.3% (n = 330,000). AID 504466; further: nearly all actives have a fitted effect of over 60% in size
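DMSO vehicle served as control against compound-treated ELG1-luciferase HEK293T cells; exposure lasted 16 hr at 37 °C and 5% CO2, followed by ONE-Glo luminescence detection after 30 min.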
Luc counter: blocks Kinase-Glo luciferase, a counter-screen artifact | Potency, µM (series often up to 38.3 µM), most hits filed as inhibitors | Kinase-Glo luciferase, ATP luminescence, 8 min | actives 0.28% (n = 200,000) | Q27757 | AID 1379; further: nearly all actives have a fitted effect of over 60% in size
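Kinase-Glo luciferase light output from ATP and luciferin was measured with 10 uM ATP, within the enzyme's linear range. Buffer: 50 mM imidazole pH 7.2, 50 mM KCl, 7 mM MgCl2, 0.01% Tween 20, 0.05% BSA; luminescence read after 8 min at ambient temperature.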
NPC1 prom act: activators of NPC1 promoter; actives 2.4% (n = 320,000); AID 485313; Huh7 NPC1 promoter luciferase reporter, 24 h; Potency, µM (titrated, usually from 9.22 µM), actives largely listed as activators; further: nearly all actives have a fitted effect of over 60% in size
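Huh7 reporter cells (NPC1 promoter driving luciferase) are dosed with compound for 24 h at 37 °C, 5% CO2; luciferase detection reagent is then added and luminescence measured after 10 min at ambient temperature.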
FLuc counter: inhibits or activates purified firefly luciferase, miR-21 counter-screen. purified FLuc, Km substrates, luminescence inhibition. Potency, µM (doses to about 57.5 µM), hits mostly inhibitors. actives 6.9% (n = 360,000); further: nearly all actives have a fitted effect of over 55% in size
Target sequence (P08659 whole entry, looked up): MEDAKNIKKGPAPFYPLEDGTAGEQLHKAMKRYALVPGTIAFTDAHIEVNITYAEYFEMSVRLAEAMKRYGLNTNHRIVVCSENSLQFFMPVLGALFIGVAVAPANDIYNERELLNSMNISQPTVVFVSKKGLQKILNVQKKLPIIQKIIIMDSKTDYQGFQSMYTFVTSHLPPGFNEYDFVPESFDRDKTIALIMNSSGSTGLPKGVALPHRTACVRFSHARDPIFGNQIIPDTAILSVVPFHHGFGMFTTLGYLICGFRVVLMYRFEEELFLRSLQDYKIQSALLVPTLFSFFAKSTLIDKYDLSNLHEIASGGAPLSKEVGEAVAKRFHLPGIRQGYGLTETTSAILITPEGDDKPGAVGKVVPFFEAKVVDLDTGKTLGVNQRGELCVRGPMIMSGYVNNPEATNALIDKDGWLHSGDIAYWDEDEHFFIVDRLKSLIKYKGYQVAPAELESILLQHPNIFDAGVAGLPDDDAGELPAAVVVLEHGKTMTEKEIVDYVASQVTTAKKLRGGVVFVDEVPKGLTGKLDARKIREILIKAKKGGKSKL
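Purified P. pyralis luciferase (10nM final) with 10uM D-luciferin and 10uM ATP (Km levels) in 50mM Tris acetate pH 7.5, 10mM Mg acetate, 0.01% Tween-20, 0.05% BSA; qHTS 6-point titration, ~60 µM downward; luminescence read.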
SMN2 splice enh: SMN2 splice variant enhancement; HEK293 SMN2-luciferase splicing reporter, luminescence, 30-36 h; Potency, µM (series often up to 46.1 µM), hits mostly activators; actives 2.8% (n = 210,000); further: nearly all actives have a fitted effect of over 55% in size
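qHTS luciferase splicing reporter: luminescence rises when SMN2 exon 7 is included in transfected HEK293 cells. Compound exposure lasted 30-36 h at 37C, with 4.5 mM final sodium butyrate as control, followed by a ONE-Glo read.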
Rab9 promoter act: activates the Rab9 promoter; Huh7 Rab9 promoter-luciferase reporter, luminescence, 24 h; Potency, µM (titrated, usually from 9.22 µM), hits mostly activators; actives 2.8% (n = 320,000); AID 485297; further: nearly all actives have a fitted effect of over 60% in size
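Stable Rab9-luc Huh7, 1500 cells/well, 2 h settle; cmpd in DMSO, 24 h, 37 °C/5% CO2; luciferase reagent 10 min RT; luminescence.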
Of the large screens only hits and unclear results are named; the others gave an inactive call. The call rests on the fitted dose curve; in most records, active means well fitted curve in the direction sought with a large enough effect; inconclusive means small, poorly fitted or top-dose-only effect, or another doubt; inactive means no such curve, though single readings can be large; an effect the other way counts as inactive or inconclusive.

COc1cc(C(=O)Nc2ccccn2)cc(OC)c1OC	none
O=C1C(Cl)=C(Nc2ccc(S(=O)(=O)Nc3ccccn3)cc2)C(=O)c2ccccc21	none (no result: ELG1 genotoxic, NPC1 prom act, FLuc counter, Rab9 promoter act)
COc1ccc(-n2cc(C(=O)NCc3ccccc3Cl)c3ccccc3c2=O)cc1	none (no result: ELG1 genotoxic, Luc counter, NPC1 prom act, SMN2 splice enh, Rab9 promoter act)
O=C(Nc1ccc(-c2nc3cccnc3s2)cc1)c1cccnc1Cl	ELG1 genotoxic 0.82µM, NPC1 prom act 0.32µM, FLuc counter 1.7µM, Rab9 promoter act 0.79µM (no result: Luc counter, SMN2 splice enh)
Cc1ccccc1CNC(=O)C(=O)NCC(c1ccc2c(c1)OCO2)N1CCOCC1 (stereo unspecified)	none (no result: ELG1 genotoxic, Luc counter, NPC1 prom act, SMN2 splice enh, Rab9 promoter act)
COc1ccc(/C(O)=C(\C#N)c2nc3ccccc3n2C)cc1OC	none
NC(=O)C1(N2CCCCC2)CCN(C(=O)Nc2ccc(Cl)c(Cl)c2)CC1	none (no result: ELG1 genotoxic, Luc counter, NPC1 prom act, Rab9 promoter act)
CCn1c(C)cc(/C=C2/NC(=O)N(c3ccccc3)C2=O)c1C	ELG1 genotoxic inconclusive, NPC1 prom act 3.16µM, FLuc counter 7.57µM, SMN2 splice enh 11.2µM, Rab9 promoter act 1.41µM
COc1ccc(Nc2nc(-c3sc(N)nc3C)cs2)cc1	ELG1 genotoxic inconclusive, NPC1 prom act inconclusive, FLuc counter 13.5µM
COc1ccccc1N1CCN(/N=C/c2ccc(Cl)c([N+](=O)[O-])c2)CC1	ELG1 genotoxic inconclusive, FLuc counter 15µM (no result: Luc counter, SMN2 splice enh)
COc1ccccc1NC(=S)NNC(=O)c1nn(C)c(C)c1Br	FLuc counter 15µM
C/C(CC(=O)Nc1ccccn1)=N\NC(=O)c1ccc(C)cc1	none
Cc1ccc(C(=O)NCCCc2ccccc2)s1	ELG1 genotoxic inconclusive, NPC1 prom act 4µM, FLuc counter 21µM, SMN2 splice enh 13µM, Rab9 promoter act inconclusive
Cc1ccc(-c2cc(C(=O)NCCc3ccccc3)c3ccccc3n2)cc1C	FLuc counter 8.5µM (no result: ELG1 genotoxic, Luc counter, NPC1 prom act, SMN2 splice enh, Rab9 promoter act)
CCOc1ccc(CCNC(=O)CCCc2nnc3n(CCCOC)c(=O)c4sccc4n23)cc1	none (no result: ELG1 genotoxic, Luc counter, NPC1 prom act, SMN2 splice enh, Rab9 promoter act)
COC(=O)c1cc(OC)c(OC)cc1NC(=O)c1cc(-c2ccccc2)nc2ccccc12	none
CC(C)(C)c1ccc(OCC(=O)NNC(=S)NC(=O)c2ccccc2[N+](=O)[O-])c(Br)c1	FLuc counter 26.9µM (no result: Luc counter, SMN2 splice enh)
Cc1cc2ccccn2c1C(=O)c1ccc(Cl)cc1	FLuc counter inconclusive
CC(C(=O)Nc1ccc(OC(F)(F)F)cc1)N1Cc2ccccc2C1=O (stereo unspecified)	none (no result: ELG1 genotoxic, Luc counter, NPC1 prom act, SMN2 splice enh, Rab9 promoter act)
C=CCSc1nc2c(cnn2-c2ccccc2)c(=O)n1N	ELG1 genotoxic inconclusive, NPC1 prom act 1.41µM, FLuc counter 8.49µM, Rab9 promoter act 1.41µM (no result: Luc counter, SMN2 splice enh)
c1ccc(-c2nnc3sc(-c4csc5c4CCCC5)nn23)cc1	FLuc counter 15µM, SMN2 splice enh inconclusive
Cc1cc(OCc2cn3cccnc3n2)ccc1Cl	ELG1 genotoxic 8.2µM, NPC1 prom act inconclusive, FLuc counter 21.3µM, SMN2 splice enh 11.2µM, Rab9 promoter act 2.82µM
Cc1ccccc1OCCSc1nc2ccc(NC(=O)c3cccs3)cc2s1	none (no result: ELG1 genotoxic, Luc counter, NPC1 prom act, SMN2 splice enh, Rab9 promoter act)
CC1CCN(c2nc3ccc(C(=O)NCCCN4CCCCC4)cc3s2)CC1	ELG1 genotoxic inconclusive, NPC1 prom act inconclusive, FLuc counter inconclusive (no result: Luc counter, SMN2 splice enh)
O=C(Cc1nc2ccccc2s1)c1ccc(O)cc1O	ELG1 genotoxic inconclusive, NPC1 prom act 3.16µM, FLuc counter inconclusive, SMN2 splice enh inconclusive, Rab9 promoter act 3.16µM
CCOc1ncccc1C(=O)Nc1cccc(-c2nc3cccnc3s2)c1	FLuc counter inconclusive (no result: Luc counter, SMN2 splice enh)
COc1ccc(NC(=O)N2CCC3(CC2)CCN(C(=O)c2cccc(F)c2)CC3)cc1	none (no result: ELG1 genotoxic, NPC1 prom act, FLuc counter, Rab9 promoter act)
CCOc1ccc(NC(=O)CSC2=Nc3ccccc3C3=NC(CC(=O)NCc4ccccc4OC)C(=O)N23)cc1 (stereo unspecified)	none (no result: ELG1 genotoxic, Luc counter, NPC1 prom act, SMN2 splice enh, Rab9 promoter act)
O=C1O/C(=C/c2ccccc2)N=C1c1ccccc1	FLuc counter 2.69µM
CC(C)(C)c1cc(C(=O)/C=C/c2ccc(C(=O)O)cc2)cc(C(C)(C)C)c1	none (no result: ELG1 genotoxic, NPC1 prom act, FLuc counter, Rab9 promoter act)
O=C(Nc1ccc2oc(-c3ccccc3)nc2c1)c1cccs1	ELG1 genotoxic inconclusive, NPC1 prom act 4µM, FLuc counter 3.8µM, SMN2 splice enh 3.2µM, Rab9 promoter act 2.5µM
O=C(Cn1nnc2ccccc21)c1ccc(Br)cc1	FLuc counter 23.9µM, Rab9 promoter act inconclusive (no result: Luc counter, SMN2 splice enh)
O=C(CN1C(=O)S/C(=C\C=C\c2ccccc2)C1=O)Nc1cccc(O)c1	ELG1 genotoxic inconclusive, FLuc counter 12µM, Rab9 promoter act inconclusive
O=C(Nc1ccc(F)c(Cl)c1)C1CCN(S(=O)(=O)c2ccc3c(c2)CCCN3C(=O)C2CCC2)CC1	none (no result: ELG1 genotoxic, Luc counter, NPC1 prom act, SMN2 splice enh, Rab9 promoter act)
